Measured values reported in PubChem BioAssay (NCATS).
Where “and” joins values, the source holds several entries; their conditions need not be identical. Equal values may be shown once. Records with an inconclusive call do not appear. Where a call stands in place of a potency, no number is given. Calls of active or inactive are those of the source. Unless noted, calls come from the whole dose curve.

Key:
[1] = target: Peroxisome proliferator-activated receptor delta (Homo sapiens) (UniProt Q03181); assay: qHTS assay for small molecule antagonists of peroxisome proliferator-activated receptor delta signaling (AID 588535; active = well fitted inhibition curve with a large enough effect in the signal ratio, with a control signal flat, not every such curve was filed as active; the % refers to the signal ratio)
Procedure, shortened: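 Antagonist-mode beta-lactamase reporter (GeneBLAzer PPAR-delta-UAS-bla) in HEK293T cells, 2% charcoal/dextran FBS, 4000 cells/well. Compound titrations, 18 h at 37 C; CCF4 ratio read, IC50 and efficacy from Hill fits.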

[2] = target: Peroxisome proliferator-activated receptor gamma (Homo sapiens) (UniProt P37231); assay: qHTS assay for small molecule agonists of peroxisome proliferator-activated receptor gamma signaling (AID 588536; active = well fitted curve in the direction sought with a large enough effect in the signal ratio, with a control signal flat, not every such curve was filed as active; the % refers to the signal ratio)
Procedure, shortened: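 HEK293 UAS-bla reporter line, 1% charcoal/dextran FBS; titration, 16 h, 37 C; CCF4 loading 2 h RT; fluorescence 460/530 nm. Normalized to rosiglitazone 2 uM = 100%, DMSO = 0%.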

[3] = target: Peroxisome proliferator-activated receptor gamma (Homo sapiens) (UniProt P37231); assay: qHTS assay for small molecule antagonists of peroxisome proliferator-activated receptor gamma signaling (AID 588537; active = well fitted inhibition curve with a large enough effect in the signal ratio, with a control signal flat, not every such curve was filed as active; the % refers to the signal ratio; note: potency is the fitted concentration of half-maximal effect)
Procedure, shortened: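 PPARγ-UAS-bla HEK293 cells (3000/well) in 1% charcoal/dextran-stripped FBS are treated with compound, then stimulated with 50 nM rosiglitazone for 16 h at 37 °C. Read-out is CCF4 β-lactamase fluorescence after 2 h at RT. IC50 comes from Hill fits normalised to rosiglitazone and DMSO.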

[4] = target: Vitamin D3 receptor (Homo sapiens) (UniProt P11473); assay: qHTS assay for small molecule antagonists of vitamin D receptor signaling (AID 588541);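 note: receptor activated by calcitriol during compound treatment; series mostly up to about 77 µM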
Procedure, shortened: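 VDR-UAS-bla HEK293T cells in 2% charcoal-stripped FBS were stimulated with 1-alpha,25-dihydroxyvitamin D3 (3 nM final) plus compound for 16 h at 37 C. The beta-lactamase CCF4 readout was normalized to 50 nM agonist and DMSO, and Hill fits gave IC50.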

[5] = target: Vitamin D3 receptor (Homo sapiens) (UniProt P11473); assay: qHTS assay for small molecule agonists of vitamin D receptor signaling (AID 588543)
Source text: NIH Chemical Genomics Center [NCGC]
U.S. Environmental Protection Agency [EPA]
National Institutes of Environmental Health Sciences [NIEHS]
National Toxicology Program [NTP]
The Vitamin D receptor (VDR) is a member of nuclear hormone receptor superfamily and it plays a critical role in calcium homeostasis and bone metabolism. It plays a role in inducing cell differentiation, inhibiting cell growth and in thrombogenicity. So, VDR that mediates these effects represents a pharmacological target in prevention and treatment of hyperproliferative malignancies, such as cancer and psoriasis, cardiovascular, immunological, inflammatory and renal diseases etc.
NCGC Assay Protocol Summary
Using a beta-lactamase reporter-gene under control of Vitamin D receptor (VDR) response element, a cell-based assay [GeneBLAzer (VDR -UAS-bla assay developed by Invitrogen] was used to measure VDR ligands signaling. GeneBLAzer VDR -UAS-bla HEK293T cells were used with assay medium containing 2% charcoal-stripped FBS. The assay was performed in clear bottom black Greiner 1536-well plates. 1-alpha,25-Dihydroxy vitaminD3 was used as a positive control in the screen. Library compounds were measured for their ability to stimulate the reporter gene activity. Compounds were screened in a titration series in 1536-well format. The fluorescence intensity (405 nm excitation, 460/530 nm emission) was measured using an EnVision plate reader. Data was normalized relative to 1-alpha,25-Dihydroxy vitaminD3 control (50 nM, 100%) and DMSO only wells (basal, 0%). Concentration-response titration points for each compound were fitted to the Hill equation yielding concentrations of half-maximal stimulation (EC50) and maximal response (efficacy) values.
qHTS protocol for VDR beta-lactamase assay in agonist mode
[Step] [Parameter] [Value] [Description]
1. Reagent; 6 uL; 2000 cells/well
2. Incubation; 37 C for 5 hrs
4. Controls (1-alpha,25-Dihydroxy vitaminD3); 23 nL,
- Final concentrations of 50 nM and 15 nM in two columns
5. Incubation; 37 C for 16 hrs
6. Detection reagent; 1 uL of CCF4-dye
7. Incubation; RT for 2 hrs
8. Detection; Fluorescence; Envision plate reader

[6] = qHTS assay for small molecule agonists of retinoid X receptor alpha signaling (AID 588544); conditions: HEK293T RXRa-UAS-bla, beta-lactamase reporter, 18 h; 530 nm emission
[7] = target: Retinoic acid receptor RXR-alpha (Homo sapiens) (UniProt P19793); assay: as above
[8] = qHTS assay for small molecule antagonists of retinoid X receptor alpha signaling (AID 588546; active = well fitted inhibition curve with a large enough effect in the signal ratio, with a control signal flat, not every such curve was filed as active; the % refers to the signal ratio; note: potency is the fitted concentration of half-maximal effect;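 for max response: cells stimulated with 9-cis-retinoic acid as agonist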); conditions: HEK293T RXRa-UAS-bla, beta-lactamase ratio, antagonist mode; measured here: W530 green channel, cytotoxicity proxy
Procedure, shortened: (§1)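 Beta-lactamase reporter inhibition, read as CCF4 fluorescence ratio (ex 405, em 460/530 nm) after 2 h at RT. HEK293T UAS-bla cells, 2500/well, were stimulated with 9-cis-RA at 500 or 100 nM final alongside test compound for 18 h at 37 C.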

[9] = target: Retinoic acid receptor RXR-alpha (Homo sapiens) (UniProt P19793); assay: as above; conditions: HEK293T RXRa-UAS-bla, beta-lactamase ratio, antagonist mode
Procedure, shortened: as §1

[10] = target: Thyroid hormone receptor beta (Homo sapiens) (UniProt P10828); assay: qHTS assay for small molecule agonists of thyroid hormone receptor beta signaling (AID 588545)
Procedure, shortened: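 TR-UAS-bla-GripTite HEK 293 cells in medium with 2% charcoal/dextran FBS, 0.1 mM NEAA and 1 mM sodium pyruvate were treated with titrated compounds for 18 hrs at 37 C. Beta-lactamase reporter was read with CCF4 dye (ex 405, em 460/530 nm); EC50 from Hill fits.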

Sequence of Peroxisome proliferator-activated receptor delta (Homo sapiens) (Q03181 whole entry, looked up): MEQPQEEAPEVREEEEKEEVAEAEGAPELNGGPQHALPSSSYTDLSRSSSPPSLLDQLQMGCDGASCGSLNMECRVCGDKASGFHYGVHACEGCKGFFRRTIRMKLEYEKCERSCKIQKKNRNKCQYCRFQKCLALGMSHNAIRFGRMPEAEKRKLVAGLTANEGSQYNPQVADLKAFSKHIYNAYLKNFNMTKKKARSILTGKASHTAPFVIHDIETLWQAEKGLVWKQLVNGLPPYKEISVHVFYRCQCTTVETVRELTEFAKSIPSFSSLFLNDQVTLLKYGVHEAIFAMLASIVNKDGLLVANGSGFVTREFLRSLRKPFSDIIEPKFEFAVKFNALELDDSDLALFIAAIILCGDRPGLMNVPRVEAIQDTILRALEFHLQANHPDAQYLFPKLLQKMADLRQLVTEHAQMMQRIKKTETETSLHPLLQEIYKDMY
Sequence of Peroxisome proliferator-activated receptor gamma (Homo sapiens) (P37231 whole entry, looked up): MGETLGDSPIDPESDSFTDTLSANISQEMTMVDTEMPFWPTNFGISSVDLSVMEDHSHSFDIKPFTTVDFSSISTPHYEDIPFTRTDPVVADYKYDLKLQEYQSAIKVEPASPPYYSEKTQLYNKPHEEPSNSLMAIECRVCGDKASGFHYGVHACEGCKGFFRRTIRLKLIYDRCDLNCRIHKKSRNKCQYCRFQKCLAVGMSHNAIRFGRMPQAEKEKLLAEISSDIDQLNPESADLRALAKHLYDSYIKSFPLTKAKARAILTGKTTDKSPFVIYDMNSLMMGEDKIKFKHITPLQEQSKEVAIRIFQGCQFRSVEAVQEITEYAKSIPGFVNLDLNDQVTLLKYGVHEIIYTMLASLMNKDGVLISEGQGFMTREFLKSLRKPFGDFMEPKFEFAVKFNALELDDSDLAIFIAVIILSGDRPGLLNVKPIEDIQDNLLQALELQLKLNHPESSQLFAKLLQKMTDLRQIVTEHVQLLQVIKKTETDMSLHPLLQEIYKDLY
Sequence of Thyroid hormone receptor beta (Homo sapiens) (P10828 whole entry, looked up): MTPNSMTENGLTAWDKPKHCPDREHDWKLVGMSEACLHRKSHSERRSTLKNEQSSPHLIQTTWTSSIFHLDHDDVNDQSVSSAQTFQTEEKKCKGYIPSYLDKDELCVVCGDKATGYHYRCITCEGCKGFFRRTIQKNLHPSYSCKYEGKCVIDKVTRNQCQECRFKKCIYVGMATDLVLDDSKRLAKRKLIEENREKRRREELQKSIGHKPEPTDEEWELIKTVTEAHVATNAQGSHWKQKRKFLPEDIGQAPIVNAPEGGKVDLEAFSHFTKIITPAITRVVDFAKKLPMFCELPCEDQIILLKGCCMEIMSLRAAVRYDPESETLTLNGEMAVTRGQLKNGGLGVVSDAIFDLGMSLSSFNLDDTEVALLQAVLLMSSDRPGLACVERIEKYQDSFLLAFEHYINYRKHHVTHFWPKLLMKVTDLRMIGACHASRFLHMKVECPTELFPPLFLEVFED
Sequence of Vitamin D3 receptor (Homo sapiens) (P11473 whole entry, looked up): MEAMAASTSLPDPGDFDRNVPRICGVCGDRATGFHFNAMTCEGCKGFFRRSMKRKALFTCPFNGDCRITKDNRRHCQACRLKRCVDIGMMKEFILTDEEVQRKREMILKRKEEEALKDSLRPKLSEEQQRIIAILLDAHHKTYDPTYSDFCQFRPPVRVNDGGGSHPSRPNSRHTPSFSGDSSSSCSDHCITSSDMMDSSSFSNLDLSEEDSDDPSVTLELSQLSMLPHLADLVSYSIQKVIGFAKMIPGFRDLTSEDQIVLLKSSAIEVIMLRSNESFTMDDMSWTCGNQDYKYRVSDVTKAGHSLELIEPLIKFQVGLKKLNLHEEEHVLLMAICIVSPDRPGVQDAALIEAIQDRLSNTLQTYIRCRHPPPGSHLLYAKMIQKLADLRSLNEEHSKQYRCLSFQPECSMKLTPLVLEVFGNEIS
Sequence of Retinoic acid receptor RXR-alpha (Homo sapiens) (P19793 whole entry, looked up): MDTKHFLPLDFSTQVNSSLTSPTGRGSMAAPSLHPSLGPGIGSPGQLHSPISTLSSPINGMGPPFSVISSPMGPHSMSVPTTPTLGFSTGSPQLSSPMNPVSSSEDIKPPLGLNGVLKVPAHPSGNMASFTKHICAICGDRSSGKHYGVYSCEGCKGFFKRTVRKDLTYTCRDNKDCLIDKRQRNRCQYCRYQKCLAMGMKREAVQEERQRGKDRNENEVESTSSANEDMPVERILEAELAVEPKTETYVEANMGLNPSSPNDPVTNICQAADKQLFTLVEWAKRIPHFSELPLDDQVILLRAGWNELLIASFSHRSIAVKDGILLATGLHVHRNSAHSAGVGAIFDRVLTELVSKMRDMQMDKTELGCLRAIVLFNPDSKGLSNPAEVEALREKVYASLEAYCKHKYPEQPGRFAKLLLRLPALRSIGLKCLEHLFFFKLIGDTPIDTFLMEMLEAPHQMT

| Compound | outcome [1] | outcome [2] | Potency [3] | outcome [4] | outcome [5] | max response [6] | outcome [7] | max response [8] | max response [9] | outcome [10] | Potency [9] |
| --- | --- | --- | --- | --- | --- | --- | --- | --- | --- | --- | --- |
| C=Cc1ccccc1 | inactive | inactive | inactive | inactive | inactive | -4.91% | inactive | -10.4% and -6.3% | 1.17% (inactive) and -1.22% (inactive) | – | – |
| COC(C)=O | inactive | inactive | – | – | – | -9.31% | inactive | -2.37% | 11.4% (inactive) | inactive | – |
| CCCCCCCCCC(=O)O | inactive | – | – | inactive | inactive | 6.89% and 0.0203% | inactive | 6.37% and -10.5% | -2.15% (inactive) and -5.65% (inactive) | inactive | – |
| O=S(=O)(c1ccccc1)N(CC(F)(F)F)c1ccc(C(O)(C(F)(F)F)C(F)(F)F)cc1 | inactive | – | – | – | – | -15.6% | inactive | -56.3% | – | inactive | 12.6 µM (active) |
| CCCCCCCC/C=C\CCCCCCCC(=O)OC[C@@H](O)[C@H]1OC[C@H](O)[C@H]1O | inactive | inactive | – | inactive | inactive | -2.66% | inactive | -8.17% | -13.5% (inactive) | inactive | – |
| CN(C)Cc1ccccc1 | inactive | inactive | inactive | inactive | – | -2.82% | inactive | -2.86% | -1.44% (inactive) | inactive | – |
| CC(=O)S[C@@H]1CC2=CC(=O)CC[C@]2(C)[C@H]2CC[C@@]3(C)[C@@H](CC[C@@]34CCC(=O)O4)[C@H]12 | – | – | 39.8 µM (active) | – | – | – | – | – | – | inactive | – |
| O=C(O)CC(O)(CC(=O)O)C(=O)O | inactive | inactive | – | inactive | inactive | 2.81% and -9.62% and -10.5% | inactive | -2.45% and -5.52% and -2.31% | -0.99% (inactive) and 3.25% (inactive) and -0.625% (inactive) | inactive | – |
